Pf Dd2 inh – inhibitors of Plasmodium falciparum Dd2 growth. actives 4.3% (n = 120,000). P. falciparum Dd2 growth, SYBR Green, 72 h. AID 1347417. Potency, µM (top dose mostly 28.9 µM), usual class: inhibitors; active = well fitted inhibition curve with a large enough effect; also: nearly all actives have a fitted effect of over 65% in size
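Infected erythrocytes (Dd2, 0.3% parasitemia, 2.5% hematocrit final) are added to compound in RPMI-1640/Albumax II medium, grown 72 h at 37C in low oxygen, then lysed with saponin/Triton-X containing SYBR Green and read by fluorescence.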
Large screens that a line does not name were inactive. Shown is part of a subset that was picked to be rich in hits.

Cc1cnc(CCNC(=O)c2n[nH]c(=O)c3ccccc23)n1C1CCCCC1	Pf Dd2 inh 7.9µM
CCOc1ccc(-c2nc(SCC(=O)Nc3ccc4c(c3)OCCO4)c(-c3ccc(F)cc3)[nH]2)cc1	none
CCC1c2nccn2CCCN1C(=O)CN1CCCC1=O (configuration not stated)	none
O=C(NCc1cc(F)cc(F)c1)c1nnn2c1COC(c1ccc(Br)cc1)C2 (configuration not stated)	none
O=C(NC1CCCN(c2cc(-c3ccccc3)[nH]n2)C1)c1ccc2[nH]ccc2c1 (configuration not stated)	none
Cc1cnc(-c2cccnc2)n1C1CCCN(C(=O)c2cccn2C)C1 (configuration not stated)	none
CC(C)N1C(=O)C2(CCCCC2)C1C(=O)N1CCN(C)CC1 (configuration not stated)	none
O=C(CSc1nc2c([nH]c3ccccc32)c(=O)n1-c1ccc(F)cc1)Nc1ccc2c(c1)OCO2	Pf Dd2 inh 11.2µM
O=C(NCCOc1ccccc1)[C@@H]1C[C@@H](c2ccc(F)cc2)N([S+](=O)([O-])c2cccnc2)C1	none
COc1ccc(-c2c(C)c3cc(OC(=O)N4CCOCC4)ccc3oc2=O)cc1	none
Cc1ccsc1CN1CCCCCCNC(=O)[C@@H]2CCC[C@@H]21	Pf Dd2 inh 8.91µM
CCn1cc(S(=O)(=O)c2ccc(C)cc2C)c(=O)c2cc(F)c(N3CCCC3)cc21	Pf Dd2 inh 11µM
COCC(=O)NC[C@H]1OC[C@@H](NCc2ccc(F)cc2)[C@@H]1O	Pf Dd2 inh 14µM
CC(=O)N1CCN(C(=O)C[C@@H]2C[C@@H](C(C)C)[C@H](CNC(=O)Nc3cccc(F)c3)C=C2C)CC1	none
COc1ccccc1CN1CCC(n2cc[nH]c2=O)CC1	none
C=CCNC(=O)[C@@H]1CCCN1[C@@H](C(=O)NC)c1ccccc1F	none
COC(=O)c1ccc2nc(CO[C@H]3CN(Cc4ccc5c(c4)OCO5)C[C@H]3F)[nH]c2c1	Pf Dd2 inh 8.91µM
CCOc1ccc(-n2nc3ccc(NC(=O)COc4ccccc4)cc3n2)cc1	none
COc1ccc2c(CNCCc3cccs3)c(C(=O)O)n(Cc3cccc(F)c3)c2c1	none
O=C(O)c1ccc2c(c1)N(S(=O)(=O)c1ccccc1F)CC2	none
CCOc1ccc(-c2cn3c(n2)sc2cc(C(=O)NCCCN4CCCCC4)ccc23)cc1	Pf Dd2 inh 2.5µM
COc1ccc(CN2C(=O)[C@@H]3C[C@@H](CN3Cc3ccccc3)Oc3ccccc32)cc1	none
Cc1cc(C)n(CCc2nc3c4ccccc4nc(SCc4ccc(F)cc4)n3n2)n1	none
CCc1ccc(-n2c(=O)c3cccnc3n2CC(=O)Nc2ccccc2C(F)(F)F)cc1	Pf Dd2 inh 11µM
CC1=NOC2(CCN(C(=O)c3ccccc3F)C2)C1 (configuration not stated)	none
Cc1c(C(=O)Nc2cccc(C(F)(F)F)c2)sc2nc3n(c(=O)c12)CCCC3	Pf Dd2 inh 10µM
COc1ccc(C(=O)Nc2ccc(-c3nnc4n3CCCCC4)cc2)cc1	none
Cc1ncsc1CN1CCCCCCNC(=O)[C@@H]2C[C@@H](C(=O)N3CCc4ccccc4C3)C[C@@H]21	Pf Dd2 inh 4.5µM
O=C([C@@H]1C[C@H](Oc2cccnc2)CN1C(=O)Nc1ccccc1F)N1CCCC1	none
COc1ccc(C2C=C(c3ccc(Cl)cc3)Nc3nc(NC(=O)CCC(=O)O)nn32)cc1 (configuration not stated)	none
CC1(c2ccccc2)N(Cc2ccccc2F)C(=O)OC12CCN(Cc1ccc(C#N)cc1)CC2 (configuration not stated)	none
CC(C)N1CC2CCC(C1)N2Cc1cccc(Cl)c1	none
Cc1ccc(Nc2c3c(nc4nncn24)CCC3)cc1	none
COC(=O)N1CCC(c2nn(-c3ccc(OC)cc3)c(=O)[nH]2)CC1	none
CCn1cc(S(=O)(=O)N2CCC(c3noc(-c4cnccn4)n3)C2)cn1 (configuration not stated)	none
O=C(NC1CC1)c1ccc2c(c1)OCCN(c1cccc(OC(F)(F)F)c1)C2	Pf Dd2 inh 3.5µM
CC(C)=CC(=O)N[C@H]1C[C@@H](C(=O)N[C@H](Cc2ccccc2)C(N)=O)N(C(=O)C=C(C)C)C1	none
Cc1ccc(CNC(=O)Cn2c(=O)n(Cc3ccccc3)c(=O)c3sc4ccccc4c32)cc1	none
Cn1ccnc1CN1CCCC(c2ccc(C(=O)O)cc2)C1 (configuration not stated)	none
CC(C)Oc1ccc(C(=O)N2CCC3(CC2)C(=O)N(C)c2ccccc23)cc1	Pf Dd2 inh 8.9µM
Nc1nccc(N2CCN(Cc3ccccc3F)C(CCO)C2)n1 (configuration not stated)	none
COc1ccc2[nH]c3c(c2c1)CCN(C(=O)c1cccc(Cl)c1)C3c1ccc(F)cc1 (configuration not stated)	none
COc1ccc(NC(=O)Cc2c[nH]c3ncc(-c4ccccc4)cc23)cc1	none
COc1ccc(CNC(=O)COc2ccc(NC(=O)C3CC3)cn2)cc1	none
COc1ccc(-c2noc([C@@H]3C[C@H](NC(=O)c4ccc(F)cc4)CN3C)n2)cc1	none
CNC(=O)[C@H]1C[C@H](Oc2cccnc2)CN1S(=O)(=O)c1cccc(OC)c1	none
O=[S+]([O-])(c1cccs1)N1CCCC2(CC(c3ccccn3)=NO2)C1 (configuration not stated)	none
CN1C(=O)c2ccccc2Sc2ccc(NC(=O)N3CCN(c4ccc(F)cc4)CC3)cc21	Pf Dd2 inh 7.9µM
Cc1ccc2nc(N3CCC(C(=O)N4CCN(c5cccc(C)c5C)CC4)CC3)[nH]c2c1	none
CC(C)c1ccc(CN2CC(CNC(=O)c3cnn(C)c3)C3(C2)CN(c2ccccc2)C3)cc1 (configuration not stated)	none
Cn1nnnc1C1CCCN(C(=O)Cc2ccccc2)C1 (configuration not stated)	none
O=C1Nc2ccccc2C12CCN(S(=O)(=O)c1ccccc1)C2 (configuration not stated)	none
CCCOc1ccc(C2c3c(oc4ccccc4c3=O)C(=O)N2c2ccc(C)cn2)cc1OCC (configuration not stated)	none
COc1ccc(Nc2cc(C(=O)NCCc3ccccc3)c3ccccc3n2)cc1OC	none
CC(=O)N1CCC(CC(=O)N2C[C@@H](Oc3cccnc3)C[C@H]2C(=O)N2CCOCC2)CC1	none
O=C(CCc1ccccc1)N1CCC2(CC1)CC(N(C(=O)c1ccccc1)C1CC1)CCO2 (configuration not stated)	none
COc1ccc(CC(=O)N2CCC(c3n[nH]c(=O)n3Cc3ccc(OC)cc3)CC2)cc1	Pf Dd2 inh 13µM
N#C/C(=C/c1ccc(Cl)cc1Cl)c1nc2ccccc2c(=O)[nH]1	none
O=C(NCc1cccc(F)c1)c1cnc2c(c1)N(C(=O)Cc1cccc(C(F)(F)F)c1)CCC2	none
O=C(c1cccs1)N1[C@H]2CC[C@@H]1c1cnc(-c3ccc(F)cc3)nc1C2	none
O=C1CCC2(CCN1)CCN(S(=O)(=O)c1ccccc1F)CC2	none
Cc1ccc(-n2c(SCC(=O)NCc3ccc(F)cc3)nc3c([nH]c4ccccc43)c2=O)cc1	none
Cc1ccc2c(C(=O)NCCc3cccnc3)cc(NC(=O)C(C)C)cc2n1	none
C=CCOC(=O)C1=C(C)N=C2SC=C(CC(=O)NCc3ccco3)N2C1c1cccc(C)c1 (configuration not stated)	none
